# Hits are enriched below; roughly 2.2% of the tested compounds scored in any of these assays.
# MOR-DOR ag: OPRM1-OPRD1 heterodimerization agonism; P35372+P41143; cells, luminescence; activation, % at 9.3 µM; 340,000 tested, 0.3% active; in the data active = activation above about 18%
# HTR5A ag: HTR5A agonism, opioid heterodimer counter-screen | HTR5A agonist assay, luminescence, cell-based | 340,000 tested, 0.61% active | P47898 | AID 504692 | activation, % at 9.3 µM; in the data active = activation mostly above about 9.5%, no sharp cut-off; inactive = mostly below about 7.6%
# HTR2A ag: agonists of mouse serotonin 5-HT2A receptor (HTR2A); P35363; CHO-K1 mHTR2A beta-arrestin complementation, luminescence; percent of 30 µM serotonin response; activation, % at 7.6 µM; 360,000 tested, 0.66% active; AID 624169;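 active = activation above a run cutoff, the mean activation of all tested compounds plus 3 SD, cut at about 14% in these data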
# HGIII-sPLA2 inh: Blocks human group III sPLA2 activity; Q9NZ20; 370,000 tested, 0.56% active; QFRET BODIPY PC-A2 liposome hydrolysis, fluorescence; inhibition, % at 12.2 µM;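 active = inhibition above mean plus 3 SD of compounds lying within the high and low control bounds, cut at about 19% in these data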
# Target sequence (Q9NZ20 whole entry, looked up): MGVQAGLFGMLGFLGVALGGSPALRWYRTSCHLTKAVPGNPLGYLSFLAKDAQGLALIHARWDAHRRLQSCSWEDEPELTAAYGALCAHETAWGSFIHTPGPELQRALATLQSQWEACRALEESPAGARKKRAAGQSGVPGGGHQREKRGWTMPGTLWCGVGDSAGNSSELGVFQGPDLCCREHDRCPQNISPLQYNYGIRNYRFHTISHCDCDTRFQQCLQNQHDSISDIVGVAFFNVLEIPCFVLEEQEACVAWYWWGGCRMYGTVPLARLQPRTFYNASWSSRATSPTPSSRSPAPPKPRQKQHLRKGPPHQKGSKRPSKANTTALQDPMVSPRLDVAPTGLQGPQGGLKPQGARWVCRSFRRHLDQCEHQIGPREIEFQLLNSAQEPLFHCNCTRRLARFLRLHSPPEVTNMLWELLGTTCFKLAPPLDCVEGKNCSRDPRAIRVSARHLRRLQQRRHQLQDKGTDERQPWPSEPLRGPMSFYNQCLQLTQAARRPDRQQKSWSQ
# OPRM1-OPRD1 inv: mu-delta opioid heterodimer inverse agonism | P35372+P41143 | cell-based MOR-DOR heterodimer luminescence | inhibition, % at 9.3 µM | 340,000 tested, 0.21% active | AID 504357; in the data active = inhibition above about 22%, passing the limit was not always enough
# HTR5A inv ctr: counter-screen for OPRM1-OPRD1 inverse agonists: human HTR5A inverse agonism. HTR5A cell line, luminescence. inhibition, % at 9.3 µM. 340,000 tested, 0.083% active. AID 504634; in the data active = inhibition mostly above about 23%, no sharp cut-off; inactive = mostly below about 18%
# hGIII sPLA2 conf: human GIII-sPLA2 inhibition, confirmation | shares compounds with HGIII-sPLA2 inh | recombinant hGIII-sPLA2, BODIPY PC-A2 QFRET fluorescence | inhibition, % at 12.2 µM | 2,000 tested, 34% active;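 active = mean inhibition across triplicates above the hit cutoff set in the earlier primary screen, cut at about 19% in these data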
# 535nm interf: 535nm fluorescence interference, HGIII-sPLA2 counter-screen. shares compounds with HGIII-sPLA2 inh. AID 743282. BODIPY FL product fluorescence interference, QFRET. 2,000 tested, 8.5% active. inhibition, % at 12.2 µM;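 active = average inhibition above the solvent-only control mean plus 3 SD, cut at about 6% in these data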
# BODIPY interf DR: 535nm optical interference dose response, HGIII-sPLA2 counter-screen; shares compounds with HGIII-sPLA2 inh; AID 743455; IC50, µM; 240 tested, under 10 active; BODIPY FL product fluorescence interference, cell-free;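 active = IC50 at or below 10 µM; inactive = IC50 above 10 µM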
# A number is an active result; - = inactive; . = no result given.
SMILES,MOR-DOR ag,HTR5A ag,HTR2A ag,HGIII-sPLA2 inh,OPRM1-OPRD1 inv,HTR5A inv ctr,hGIII sPLA2 conf,535nm interf,others
CCOC(=O)c1cc(CC)sc1/N=C/C1=C(O)CC(C)(C)CC1=O,-,-,-,23,-,-,-,-,
COC(=O)c1cc(-c2c(C)noc2C)c(=O)n2c1CCC2,.,.,.,-,.,.,.,.,
O=C1c2ccccc2C(=O)c2c(Nc3ccc(CCO)cc3)ccc(O)c21,-,-,-,21,-,-,48,-,BODIPY interf DR=-
CCOC(=O)[C@]12CCCC=C1N(Cc1ccc(OC)cc1)C(=O)[C@@H]2CC(=O)NCC12CC3CC(CC(C3)C1)C2,.,.,.,-,.,.,.,.,
N#CC(C#N)=C1NC2(CCCCC2)Cc2ccccc21,-,-,-,-,-,-,.,.,
CC(C)C(N)c1csc(NC(=O)Nc2ccccc2C(C)(C)C)n1 (stereo not given),.,.,-,-,.,.,.,.,
O=C(CNc1ccc(Cl)cc1)NNC(=S)NCc1ccccc1,-,-,-,25,-,-,38,-,BODIPY interf DR=-
CCN1C(=O)/C(=C2/C=Cc3ccccc3N2CC)SC1=S,-,-,-,21,-,-,43,-,BODIPY interf DR=-
C=CCc1cccc2cc(C(=O)N3CCOCC3)c(=O)oc12,-,-,-,-,-,-,.,.,
COC(=O)[C@]12C[C@H](CC(=O)NCC3CCCCC3)C(=O)N(Cc3ccc(Cl)cc3Cl)C1=C[C@H](COCc1ccccc1)O[C@@H]2C,.,.,.,-,.,.,.,.,
CC(C)(C)NC(=O)C(=O)NN=C1CCCCCC1,-,-,-,-,-,-,.,.,
COc1ccc(S[C@]2(C(=O)NCC(C)C)CC(=O)N[C@@H]2c2ccc(OC)cc2)cc1,.,.,.,-,.,.,.,.,
Cc1cc(=O)oc2cc(OC(=O)c3ccccc3)ccc12,-,-,-,-,-,-,.,.,
COC(CNC(=O)c1ccc(N2CCC3(CC2)OCCO3)c([N+](=O)[O-])c1)OC,-,-,-,23,-,-,-,-,
Cc1cc2nc(C)c(=O)n(C)c2cc1C,-,-,-,23,-,-,-,-,
CCOc1[nH]n(-c2ccccc2)c(=O)c1C=Nc1ccc(C)cc1,-,-,-,-,-,-,.,.,
O=C(O)C1CSC2c3ccccc3C(=O)N12 (stereo not given),-,-,-,20,-,-,-,-,
CCc1ccc(OCCNc2cc(N3CCNC(C)C3)ccc2[N+](=O)[O-])cc1 (stereo not given),-,-,-,26,-,-,-,-,
C[C@@H]1CN([C@H](C)CO)C(=O)CCCn2nncc2CO[C@@H]1CN(C)C(=O)c1ccccc1,.,.,-,21,.,.,-,-,
CC(C)(C)c1ccccc1NC(=O)Nc1nc(C(N)c2ccccc2Cl)cs1 (stereo not given),.,.,-,20,.,.,-,-,
CCCCC(=O)Nc1c2c(nn1-c1cccc(C)c1C)CS(=O)(=O)C2,-,-,-,20,-,-,-,-,
c1ccc2c(c1)c1c3n2CCNC3CCC1 (stereo not given),-,-,-,26,-,-,30,-,BODIPY interf DR=-
COc1ccc(NC(=S)NNC(=O)c2nnn(-c3ccccc3)c2C)cc1,-,-,-,35,-,-,42,-,BODIPY interf DR=-
CCC1CCCCN1C(=S)NC(=O)c1cc(S(=O)(=O)N2CCOCC2)ccc1C (stereo not given),-,-,-,20,-,-,-,-,
COc1ccc(NC(=O)CCc2nc3ccccc3s2)c(OC)c1,-,-,-,-,-,-,.,.,
SMILES,MOR-DOR ag,HTR5A ag,HTR2A ag,HGIII-sPLA2 inh,OPRM1-OPRD1 inv,HTR5A inv ctr,hGIII sPLA2 conf,535nm interf,others
CCOc1ccccc1Nc1cc2n(c(=O)n1)CCc1cc(OC)c(OC)cc1-2,-,-,-,82,-,-,-,-,
CC(C)NC(=S)N/N=C/c1cc(Br)ccc1O,-,-,-,29,-,-,-,-,
COc1ccc(CN2C(=O)c3ccnn3CC2(C)c2nnnn2-c2c(C)cccc2C)cc1 (stereo not given),.,.,.,-,.,.,.,.,
COC(=O)[C@]12C[C@H](CC(=O)N3CCN(C(=O)C4CC4)CC3)C(=O)N(CCc3ccc(OC)c(OC)c3)C1=C[C@H](C1CCCC1)O[C@@H]2C,.,.,.,-,.,.,.,.,
O=c1[nH]c(NCCO)nc2c1C1(CCCC1)Cc1ccccc1-2,-,-,-,-,-,-,.,.,
Cc1cccc(-n2cc(-c3ccccc3)[nH]c2=S)c1,-,-,-,20,-,-,31,-,
CCOCCCNC(=O)c1cc2c(s1)-c1ccccc1SC2,-,-,-,-,-,-,.,.,

# Source: PubChem BioAssay (The Scripps Research Institute Molecular Screening Center)
